Compound activity deposited in PubChem by The Scripps Research Institute Molecular Screening Center.
GPR151 activ: activators of human GPR151, primary screen, cell-based, PathHunter beta-arrestin, luminescence; PathHunter beta-arrestin GPR151 cells; activation, % at 11.2 µM; actives 1% (n = 650,000); in the data active = activation above about 4.9%;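 also: 0% = median of compound wells and 100% = cells with positive control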
FBW7 activator: FBW7 E3 ligase activators, primary screen, biochemical, AlphaScreen, human; F-box/WD repeat-containing protein 7 (Homo sapiens), Q969H0; AlphaScreen FBW7–phospho-cyclin E peptide binding, activator screen; normalized activity (activation), % at 26.1 µM; actives 0.13% (n = 650,000); AID 1259310, 2017; in the data active = normalized activity above about 1.9%;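 also: purified mutant Fbw7 with reduced substrate affinity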
Target sequence (Q969H0 whole entry, looked up): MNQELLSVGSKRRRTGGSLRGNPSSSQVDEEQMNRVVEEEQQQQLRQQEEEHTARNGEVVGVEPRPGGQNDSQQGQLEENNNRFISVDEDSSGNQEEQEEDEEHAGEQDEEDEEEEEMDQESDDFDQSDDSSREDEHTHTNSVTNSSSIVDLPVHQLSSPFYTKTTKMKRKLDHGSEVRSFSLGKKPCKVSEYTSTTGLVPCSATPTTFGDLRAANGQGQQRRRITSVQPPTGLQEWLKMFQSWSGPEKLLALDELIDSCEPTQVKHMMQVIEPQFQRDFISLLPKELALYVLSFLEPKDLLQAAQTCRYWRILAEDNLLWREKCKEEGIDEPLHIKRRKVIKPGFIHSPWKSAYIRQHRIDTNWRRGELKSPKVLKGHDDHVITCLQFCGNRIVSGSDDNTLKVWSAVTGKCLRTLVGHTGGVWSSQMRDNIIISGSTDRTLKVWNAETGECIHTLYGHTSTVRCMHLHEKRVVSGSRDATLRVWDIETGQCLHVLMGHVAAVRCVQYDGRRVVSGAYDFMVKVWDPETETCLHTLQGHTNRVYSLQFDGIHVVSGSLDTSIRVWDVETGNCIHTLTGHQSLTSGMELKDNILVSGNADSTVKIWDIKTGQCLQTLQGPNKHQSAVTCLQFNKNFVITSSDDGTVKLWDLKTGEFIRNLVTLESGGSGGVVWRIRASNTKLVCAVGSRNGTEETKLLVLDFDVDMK
TEAD-YAP block: TEAD-YAP interaction inhibition, primary screen, TEAD-YAP interaction inhibitor project, luminescence, HEK-TIYL cells. TEAD-Gal4/YAP UAS-luciferase luminescence. AID 1259422, 2018. actives 1.4% (n = 640,000). inhibition, % at 9.12 µM; in the data active = inhibition above about 32%;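 also: 0% = median of test compound wells and 100% = reference inhibitor wells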
MITF inh: MITF inhibitors, primary screen, biochemical, AlphaScreen, human; inhibition, % at 2.6 µM; AlphaScreen MITF homodimerization, bead proximity signal; actives 0.91% (n = 650,000); Microphthalmia-associated transcription factor (Homo sapiens), O75030; in the data active = inhibition above about 50%;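 also: 0% = vehicle wells with protein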
MITF inh conf: MITF inhibitors, retest of hits, confirmation, biochemical, AlphaScreen, triplicate; shares compounds with MITF inh; AlphaScreen MITF homodimerization, biotin/His-MITF beads; inhibition, % at 2.6 µM; actives 16% (n = 4,700); AID 1259372, 2018;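 active = inhibition above a cutoff derived from the DMSO control wells, cut at about 28% in these data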;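 also: 0% = MITF dimer wells with DMSO only; inhibitors lower the bead chemiluminescence by keeping MITF from dimerizing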
AlphaScreen DR: AlphaScreen optical interference compounds, dose response, counter-screen, biochemical, HTS. shares compounds with MITF inh. AlphaScreen optical interference counterscreen, cell-free. IC50, µM. actives 6% (n = 480); call rule not given here
AS interf ctr: AlphaScreen optical interference compounds, counter-screen for MITF inhibitor project, biochemical, triplicate; shares compounds with MITF inh; LysRS AlphaScreen counterscreen, signal interference; inhibition, % at 2.6 µM; actives 7.6% (n = 4,700); AID 1259376, 2018;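 active = inhibition above a cutoff derived from the DMSO control wells, cut at about 30% in these data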
Active calls of the source: *; / = no result shown. An excerpt weighted towards active compounds, which were near 3.5% of everything screened.

SMILES | GPR151 activ | FBW7 activator | TEAD-YAP block | MITF inh | MITF inh conf | AS interf ctr | others
Cn1c(=O)c2ccccc2n2c(SCC(=O)NC3CCCCC3)nnc12 | 1.0 | -0.1 | 3.5 | 72.6* | 2.3 | 15.1
Cc1ccc2c(c1)N(C(=O)n1ccnc1)CC(C)O2 (stereo not drawn) | -0.7 | -0.1 | -10.2 | -0.7 | / | /
CC(C)(C)C(=O)Nc1nnc(SCC(=O)NO)s1 | -1.7 | -0.1 | -22.1 | 9.7 | / | /
COc1ccc(CN2CCN(C(=O)c3ccncc3)CC2)cc1OC | -0.3 | -0.2 | 2.8 | 69.5* | -9.2 | -3.3
COc1ccc(N(C2=NCCCS2)S(=O)(=O)c2ccc(OC)cc2)cc1 | 0.3 | 0.0 | 4.5 | 55.7* | -12.1 | -3.5
CC(C)C(=O)Nc1cccc(NC(=O)c2cccc(Br)c2)c1 | 0.1 | 0.3 | -6.1 | -8.0 | / | /
COc1ccc(-n2nc3c(c2NC(=O)c2ccc(OC)c(OC)c2)CS(=O)(=O)C3)cc1 | -2.4 | 0.7 | -2.6 | 10.3 | / | /
COCCCNCCOc1ccc(C(C)C)c(C)c1 | 0.4 | 0.1 | -10.8 | 59.8* | -1.2 | 5.9
CCOC(=O)c1c(C)c(C(=O)NCCc2ccccc2OC)c(C)n1C | -0.9 | -0.2 | -1.2 | 55.2* | 6.9 | 11.8
c1ccc(Oc2cccc(CN3CCN(Cc4ccncc4)CC3)c2)cc1 | -0.3 | 0.2 | 4.8 | 69.4* | -0.2 | -5.5
COCCNCCCOc1c(Cl)cc(C)cc1Br | 3.2 | -0.1 | 5.8 | 27.2 | / | /
O=C(NC(=S)Nc1ccc2[nH]c(=O)[nH]c2c1)c1ccccc1Cl | 0.0 | -0.1 | -8.8 | 99.2* | -9.8 | -2.9
COc1ccc(CN2CCN(S(=O)(=O)c3ccc(F)cc3)CC2)cc1OC | -2.1 | 0.6 | 5.0 | 52.9* | -0.7 | 10.0
O=C(CNC1CC1)Nc1ccc(CN2CCCCC2)cc1 | 0.0 | -0.2 | -3.1 | 17.6 | / | /
O=S(=O)(c1ccc(F)cc1)N(CCCN1CCOCC1)Cc1cccs1 | 1.1 | -0.1 | -7.5 | 27.6 | / | /
NNC(=O)c1cc(-c2ccc(Cl)cc2)n[nH]1 | 1.3 | 0.0 | -12.0 | 56.5* | -1.8 | -2.6
CCOc1ccccc1C1C(C#N)=C(SCC(=O)Nc2ccc(Br)cc2)NC(=O)C1C(=O)OC (stereo not drawn) | 0.0 | 0.0 | 10.3 | 54.4* | -8.1 | -7.5
CCCCOC(=O)Nc1nnc(C(C)C)s1 | 0.0 | 0.0 | -58.5 | 13.4 | / | /
NC(=O)N1CCn2c3c(c4cc(C5CCCCC5)ccc42)CCCC31 (stereo not drawn) | 2.4 | 0.0 | 3.8 | -2.4 | / | /
CCN(CC)CCNc1nc(-c2cccs2)c(CC(=O)O)s1 | 0.9 | 0.1 | 5.0 | 78.8* | -9.2 | 5.0
O=[N+]([O-])c1ccccc1CN1CCN(Cc2ccccn2)CC1 | 0.1 | 0.0 | 4.9 | 69.2* | 1.9 | 1.3
O=C(CNC(c1ccccc1)c1ccccc1)NNC(=O)c1ccccc1Br | 0.2 | 0.0 | 0.8 | 62.8* | 9.2 | 17.2
CCCS(=O)(=O)N1CCN(Cc2ccc(CC)cc2)CC1 | 1.2 | 0.0 | 13.7 | 50.8* | 1.9 | 8.0
CC1CC(C)CN(C(=O)c2cccc3c2-c2ccccc2C3=O)C1 (stereo not drawn) | -0.6 | 0.1 | -8.7 | 66.4* | 5.4 | -4.2
O=C1NC(=O)C(=Cc2cccc(OS(=O)(=O)c3ccc(Cl)cc3)c2)C(=O)N1 | 2.2 | -0.7 | -21.0 | -8.7 | / | /
SMILES | GPR151 activ | FBW7 activator | TEAD-YAP block | MITF inh | MITF inh conf | AS interf ctr | others
COc1ccc(C(=O)N/N=C/c2ccc(C(=O)O)cc2)cc1OC | 0.0 | 0.0 | 6.8 | 4.5 | / | /
Fc1ccccc1CN1CCN(CCCc2ccccc2)CC1 | -1.6 | -0.2 | 4.0 | 72.8* | 7.7 | 3.1
COc1cc(CN2CCN(Cc3ccccc3)CC2)cc(OC)c1O | -1.8 | -0.1 | 3.6 | 79.2* | -35.3 | -0.3
c1ccc(CN2CCC(NCc3cccnc3)CC2)cc1 | -0.6 | 0.0 | -11.3 | 70.3* | 5.6 | 11.4
Cc1ccc(OCCCn2cncn2)c(I)c1 | -0.1 | -0.1 | -9.3 | 53.7* | -13.4 | -5.1
Cc1cc(NCCc2ccc(O)cc2)nc(-c2ccc3c(ccn3C)c2)n1 | 1.1 | 0.1 | 9.4 | 2.9 | / | /
Cc1noc(C)c1-c1nc(NCCc2ccc(O)cc2)c2[nH]cnc2n1 | 0.6 | 0.1 | -15.7 | 3.0 | / | /
O=C(NCc1cccs1)c1nn2c(C(F)(F)F)cc(-c3ccco3)nc2c1Br | -0.9 | -0.2 | -4.5 | 78.3* | 4.9 | 19.6
COc1ccc(S(=O)(=O)N2CCC(N3CCN(c4ccccc4OC)CC3)CC2)cc1 | -1.1 | 0.8 | 0.8 | 88.7* | 3.0 | 13.3
Cc1ccc2oc(-c3cc(NC(=O)COc4ccc(C(C)(C)C)cc4)ccc3O)nc2c1 | -0.6 | -0.2 | 2.0 | 1.0 | / | /
COc1ccc2[nH]c(=O)c(=O)[nH]c2c1 | 1.0 | 0.0 | 11.8 | 34.9 | / | /
OCCNCCOc1cccc2ccccc12 | -1.7 | 0.5 | -2.0 | 50.8* | -0.3 | 21.0
O=C1c2ccccc2C(=O)N1c1ccccc1 | -1.8 | 0.0 | 9.3 | 21.4 | / | /
COc1ccc(OC)c(NC(=O)CN2CCN(Cc3ccccc3)CC2)c1 | 1.9 | -0.3 | 6.3 | 61.6* | 8.5 | 16.3
CCOc1ccc(S(=O)(=O)NC2CC2)cc1 | 2.9 | 0.2 | 4.9 | 7.3 | / | /
CN(C)CCN(C)Cc1cccc2ccccc12 | 0.6 | 0.1 | 4.0 | 59.8* | -0.5 | 0.8
COC(=O)c1ccc(CN2CCN(Cc3nc4ccccc4n3Cc3ccccc3)CC2)o1 | -0.2 | -0.7 | -12.0 | 67.2* | 10.6 | 26.6
CC1(C)O[C@@H]2C[C@H]3[C@@H]4C[C@H](F)C5=CC(=O)C=CC5(C)[C@H]4[C@@H](O)CC3(C)C2(C(=O)CO)O1 (stereo partly drawn) | 1.9 | 0.1 | / | -1.7 | / | /
Cc1cc(Br)cc(Cl)c1OCCCNCCN(C)C | 0.8 | 0.6 | -4.4 | -21.8 | / | /
COc1ccc(CCNc2nc(-c3sc(C)nc3C)cs2)cc1OC | -1.4 | -0.3 | -9.8 | 70.6* | 11.1 | 13.5
COCCCNCCCCOc1c(Cl)cc(C)cc1Br | 0.4 | 0.0 | 14.7 | 58.3* | 5.3 | 10.1
COc1ccc(-c2nnc3sc(NC(=O)C(C)C)nn23)cc1 | 4.7 | 0.2 | -8.0 | 19.3 | / | /
CC(N)C(=O)Nc1ccccc1-c1ccccc1 (stereo not drawn) | -0.1 | 0.0 | 2.0 | 7.0 | / | /
CCN1C(=O)c2cccc3c(NC(=O)COc4ccc(Cl)cc4Cl)ccc1c23 | -0.7 | 0.2 | 5.5 | 7.0 | / | /
